PubChem BioAssay (Tox21)
Results filed as inconclusive are left out. Values without a mark were called inactive. Activity calls are given as the source filed them. Calls come from the whole dose curve.

assay: qHTS assay to identify small molecule agonists of H2AX - cell viability counter screen (AID 1224847); details: CHO-K1 viability, CellTiter-Glo luminescence, 3 h; series mostly up to 154 µM; activity change, negative = cytotoxicity: at the top concentration; note: nearly all actives have a fitted effect of over 30% in size; for activity change, negative = cytotoxicity: top concentration of the series differs between compounds
Text: National Center for Advancing Translational Sciences [NCATS]
NIH Chemical Genomics Center [NCGC]
U.S. Environmental Protection Agency [EPA]
National Institutes of Environmental Health Sciences [NIEHS]
National Toxicology Program [NTP]
U.S. Food and Drug Administration [FDA]
HTRF phospho-H2AX (Ser139) assay (Cisbio Bioassays, US) enables the quantitative detection of the histone variant H2AX when phosphorylated on serine 139. When double-stranded DNA breaks, either by ionizing radiation or endogenous physiological processes, H2AX becomes phosphorylated at Ser139. This phospho-Ser139 serves as a sensitive biomarker for the detection of such breaks, localizing the site of DNA repair. So, HTRF phospho-H2AX Ser139 is a pertinent assay to study genome stability, the cell cycle, DNA repair, and it serves as a biomarker for cancer, and to understand aging. Wild type CHO-K1 cells were used to identify the inducers of Phospho-H2AX Ser 139 from the Tox21 compound collections. Also cytotoxicity of the Tox21 10K compound library against the CHO-K1 cell line was tested by measuring the cell viability using CellTiter-Glo assay (Promega, Madison, WI).
Tox21 Assay Protocol Summary:
The CHO-K1 cells suspended in culture medium containing 10% FBS were dispensed at 1000 cells/ 3 ul/well in 1536-well white wall/solid bottom plates (Greiner Bio-One North America, NC) using a Multidrop Combi (Thermo Fisher Scientific Inc., Waltham, MA). After the assay plates were incubated at 37C overnight, 23 nl of compounds at 15 concentrations (from 5-48 columns) or positive control (from 1 to 4 columns) were transferred to the assay plates using a Pintool station (Wako, San Diego, CA) into each well resulting in a final DMSO concentration of 0.76%. After 3hr incubation at 37C, 3 uL/well CellTiter-Glo luminescent cell viability reagent (Promega Corporation, Madison, WI) was added using a Flying Reagent Dispenser (FRD) (Aurora Discovery, CA). After incubation at room temperature for 30 min, the luminescence intensity was read using a ViewLux plate reader (PerkinElmer, Waltham, MA).
% is set by controls: 0 for no effect and ±100 for the full control effect; potency is the fitted concentration of half-maximal effect.

| SMILES | activity change, negative = cytotoxicity | Potency |
| --- | --- | --- |
| CCOC(=O)C1=C[C@]2(CC)CCCN3CCc4c(n1c1ccccc41)[C@@H]32 | -7.52% [at 70.9 µM] |  |
| CC[N+]1(CC)CCC(=C(c2ccccc2)c2ccccc2)C1C (stereo not given) | -2.28% [at 70.9 µM] |  |
| CCOC(=O)c1cccnc1 | 1.02% [at 70.9 µM] |  |
| C[C@H]1C[C@H]2[C@@H]3CCC4=CC(=O)C=C[C@]4(C)[C@@]3(Cl)[C@@H](O)C[C@]2(C)[C@@]1(O)C(=O)CO | -2.29% [at 70.9 µM] |  |
| Nc1ccc(N)c2c1C(=O)c1ccccc1C2=O |  | 50.5 µM (active) |
| COC(=O)c1ccc(I)cc1S(=O)(=O)NC(=O)Nc1nc(C)nc(OC)n1 | 1.41% |  |
| Cc1ncc(CO)c(C=O)c1O | 7.82% [at 70.9 µM] |  |
| Brc1c2ccccc2c(Br)c2ccccc12 | 5.06% [at 14 µM] |  |
| CCCn1cnc2c1c(=O)n(CCCCC(C)=O)c(=O)n2C | 7.52% [at 70.9 µM] |  |
| COc1ccc(C(=O)N2CCN(CC(=O)N3CCOCC3)CC2)cc1 | 1.19% [at 70.9 µM] |  |
| Cc1oc(-c2ccccc2)nc1CCOc1cccc2c1ccn2CCC(=O)O | 2.41% |  |
| C=C(C)C(=O)OCC | 0.135% |  |
| CN1CCC(=C2c3ccccc3Sc3ccccc32)CC1 | -5.52% [at 70.9 µM] |  |
| CCCC(=O)Nc1ccc(O)c(C(C)=O)c1 | -1.61% [at 70.9 µM] |  |
| CCn1cc(C(=O)O)c(=O)c2cnc(N3CCNCC3)nc21 | 1.6% [at 70.9 µM] |  |
| CCCCCCCCCCO[C@@H]1O[C@H](CO)[C@@H](O)[C@H](O)[C@H]1O | -4.17% |  |
| CC1OC(=O)C(C)OC1=O (stereo not given) | 8.37% |  |
| O=CC1CC=CCC1 (stereo not given) | -1.52% |  |
| O=C(O)c1nc(Cl)c(Cl)c(Cl)c1Cl | 5.96% |  |
| Cc1[nH]c(C)c(Cl)c(=O)c1Cl | -0.294% [at 31.6 µM] |  |

| SMILES | activity change, negative = cytotoxicity | Potency |
| --- | --- | --- |
| CCCCCCOC(=O)NC(=N)c1ccc(NCc2nc3cc(C(=O)N(CCC(=O)OCC)c4ccccn4)ccc3n2C)cc1 | -4.01% [at 70.9 µM] |  |
| CCOc1ccc(O)cc1 | -0.668% |  |
| CC(C)O.CC(C)O.CCOC(=O)/C=C(\C)O.CCOC(=O)/C=C(\C)O.[Ti] | 9.57% |  |
| COc1cc2nc(N(C)CCCNC(=O)C3CCCO3)nc(N)c2cc1OC (stereo not given) | -8.72% [at 70.9 µM] |  |
| CN(C)CCN(Cc1ccc(Cl)cc1)c1ccccn1 | 0.727% [at 70.9 µM] |  |
| COc1cc2nc(Cl)nc(N)c2cc1OC | 0.22% [at 70.9 µM] |  |
| COc1cc2nc(N3CCN(C(=O)C4COc5ccccc5O4)CC3)nc(N)c2cc1OC (stereo not given) | -1.35% [at 70.9 µM] |  |
| CN(C)CCCN1c2ccccc2Sc2ccccc21 | 0.998% [at 70.9 µM] |  |
| C=CCOC(=O)CCC1CCCCC1 | 10.1% |  |
| NC(N)=NCCC[C@H](N)C(=O)O | 0.155% [at 14 µM] |  |
| CC(=O)c1ccc2c(c1)N(CCCN1CCC(CCO)CC1)c1ccccc1S2 | 0.417% [at 70.9 µM] |  |
| C=C(C)C(=O)OCCOCC | -0.306% |  |
| Nc1ccccc1S(=O)(=O)c1ccccc1 | -7.09% |  |
| CC(C)Cc1ccc(C(C)C(=O)OCc2ccccn2)cc1 (stereo not given) | -14.4% [at 70.9 µM] |  |
| CCCCC(=O)OCC(=O)[C@H]1[C@H](C)C[C@H]2[C@@H]3C[C@H](F)C4=CC(=O)C=C[C@]4(C)[C@@]3(F)[C@@H](O)C[C@@]21C | 2.9% [at 70.9 µM] |  |
| CCCCC1=NC2(CCCC2)C(=O)N1Cc1ccc(-c2ccccc2-c2nn[nH]n2)cc1 | 8.34% [at 70.9 µM] |  |
| CC1CCC(=O)C1=O (stereo not given) | -1.94% |  |
| CCCCC | -2.94% |  |
| O=C(CS)Nc1ccccc1 | -5.14% [at 70.9 µM] |  |
| CC(C)C[C@H]1C(=O)N2CCC[C@H]2[C@]2(O)O[C@](NC(=O)[C@@H]3C=C4c5cccc6[nH]c(Br)c(c56)C[C@H]4N(C)C3)(C(C)C)C(=O)N12 | -5.91% [at 70.9 µM] |  |
